Data taken from PubChem BioAssay AID1159580 (chemical genetic matrix, 2015).
Where “and” joins values, the source holds several entries; their conditions need not be identical. Equal values may be shown once. The campaign covered roughly 5,500 compounds. About 2,000 (36%) were called active. About 18% were inconclusive and are not listed. No stated cut-off is given here; in the data, active means normalized growth mostly below about 0.91 (no sharp cut-off); inconclusive means no clear call, values can overlap the other calls; inactive means mostly above about 0.92. The list shows a part of the results.

Assay: chemical genetic growth profiling, strain panel (AID 1159580);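 further: tested at 20 µM; growth read once vehicle control cultures reached saturation at 30 °C; 1 = growth at the plate median or of vehicle wells; lower values mean less growth of the strain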
Details: S. cerevisiae deletion strains, growth OD

Measured: normalized growth

CN(C)C(=O)C(CCN1CCC(O)(c2ccc(Cl)cc2)CC1)(c1ccccc1)c1ccccc1
active: locus YER155C, strain BEM2 (second series), active compounds read low 0.843
inactive: locus YAL013W, strain DEP1, active compounds read low 1.01 | locus YAL021C, strain ccr4, active compounds read low 0.984 | locus YAL026C, strain drs2, active compounds read low 0.999 | locus YAL030W, strain snc1, active compounds read low 1 | locus YAL040C, strain CLN3, active compounds read low 0.979 | locus YBL061C, strain skt5, active compounds read low 0.99 | locus YBR009C, strain hhf1, active compounds read low 0.993 | locus YBR021W, strain FUR4, active compounds read low 0.977 | locus YBR023C, strain chs3, active compounds read low 1.01 | locus YBR171W, strain sec66, active compounds read low 0.988 | locus YBR229C, strain ROT2, active compounds read low 0.997 | locus YBR231C, strain swc5, active compounds read low 0.965 | locus YBR279W, strain paf1, active compounds read low 0.995 | locus YCL011C, strain gbp2, active compounds read low 0.989 | locus YCL016C, strain dcc1, active compounds read low 0.994 | locus YCL029C, strain bik1, active compounds read low 1.03 | locus YCL061C, strain MRC1 (second series), active compounds read low 0.996 | locus YCL061C, strain MRC1, active compounds read low 0.988 | locus YCL069W, strain vba3, active compounds read low 0.991 | locus YCR088W, strain abp1, active compounds read low 1 | locus YDL005C, strain med2, active compounds read low 0.988 | locus YDL035C, strain GPR1, active compounds read low 0.965 | locus YDL040C, strain nat1, active compounds read low 0.994 | locus YDL074C, strain BRE1, active compounds read low 0.979 | locus YDL101C, strain DUN1, active compounds read low 1 | locus YDL134C, strain PPH21, active compounds read low 1.01 | locus YDL185W, strain tfp1, active compounds read low 1.02 | locus YDL192W, strain arf1, active compounds read low 1.02 | locus YDR001C, strain nth1, active compounds read low 1 | locus YDR069C, strain doa4, active compounds read low 1 | locus YDR101C, strain arx1, active compounds read low 1.01 | locus YDR137W, strain rgp1, active compounds read low 1.11 | locus YDR150W, strain NUM1, active compounds read low 1.01 and 0.999 | locus YDR159W, strain sac3, active compounds read low 0.999 | locus YDR162C, strain NBP2, active compounds read low 1 | locus YDR195W, strain ref2 0.949 | locus YDR297W, strain sur2, active compounds read low 1 | locus YDR318W, strain mcm21, active compounds read low 1.01 | locus YDR334W, strain swr1, active compounds read low 1.01 | locus YDR335W, strain msn5, active compounds read low 1 | locus YDR363W, strain ESC2, active compounds read low 0.967 | locus YDR388W, active compounds read low 1.02 | locus YDR392W, strain spt3, active compounds read low 0.797 | locus YDR502C, strain sam2, active compounds read low 1.01 | locus YEL003W, strain gim4, active compounds read low 0.993 | locus YEL037C, strain rad23, active compounds read low 1 | locus YEL061C, strain CIN8 (second series), active compounds read low 1.01 | locus YEL061C, strain CIN8, active compounds read low 1 | locus YER002W, strain NOP16, active compounds read low 1.01 | locus YER015W, strain faa2, active compounds read low 0.967 | locus YER016W, strain bim1, active compounds read low 0.996 | locus YER110C, active compounds read low 1.02 | locus YER111C, strain swi4, active compounds read low 0.98 | locus YER155C, strain BEM2, active compounds read low 1.01 | locus YER167W, strain BCK2, active compounds read low 0.981 | locus YFR010W, strain ubp6, active compounds read low 0.988 | locus YGL078C, strain dbp3, active compounds read low 1.01 | locus YGL086W, strain mad1, active compounds read low 0.989 | locus YGL167C, strain pmr1, active compounds read low 0.99 | locus YGL173C, strain kem1, active compounds read low 0.981 | locus YGL227W, strain vid30, active compounds read low 1 | locus YGL240W, strain doc1, active compounds read low 0.956 | locus YGL248W, strain PDE1, active compounds read low 1 | locus YGL253W, strain hxk2, active compounds read low 1.02 | locus YGR078C, strain PAC10, active compounds read low 1 and 0.987 | locus YGR135W, strain pre9, active compounds read low 1.01 | locus YGR229C, strain SMI1, active compounds read low 1.01 | locus YGR252W, strain gcn5, active compounds read low 0.871 | locus YHR013C, strain ard1, active compounds read low 0.955 | locus YHR027C, strain rpn1, active compounds read low 0.999 | locus YHR030C, strain SLT2, active compounds read low 1.01 and 0.969 | locus YHR079C, strain IRE1 (second series), active compounds read low 1.02 | locus YHR079C, strain IRE1, active compounds read low 0.987 | locus YHR094C, strain hxt1, active compounds read low 1.01 | locus YHR129C, strain ARP1, active compounds read low 1 | locus YHR142W, strain chs7, active compounds read low 1.01 | locus YHR200W, strain rpn10, active compounds read low 0.997 | locus YIL066C, strain RNR3, active compounds read low 1 | locus YIL073C, strain SPO22, active compounds read low 1.05 | locus YIL125W, strain kgd1, active compounds read low 1.01 | locus YIR030C, strain dcg1, active compounds read low 1.02 | locus YJL092W, strain hpr5, active compounds read low 0.994 | locus YJL095W, strain BCK1 (second series), active compounds read low 0.993 | locus YJL095W, strain BCK1, active compounds read low 1 and 0.99 | locus YJL115W, strain asf1, active compounds read low 0.978 | locus YJL129C, strain trk1, active compounds read low 0.941 | locus YJL134W, strain LCB3, active compounds read low 1.01 | locus YJL154C, strain vps35, active compounds read low 0.998 | locus YJL164C, strain tpk1, active compounds read low 0.994 | locus YJL166W, strain qcr8, active compounds read low 0.967 | locus YJL168C, strain set2, active compounds read low 1.01 | locus YJL187C, strain SWE1 (second series), active compounds read low 1.02 | locus YJR043C, strain POL32, active compounds read low 0.986 | locus YJR066W, strain TOR1, active compounds read low 0.928
